AmpC inh detg: blocks E. coli AmpC beta-lactamase in detergent assay. P00811. AmpC hydrolysis of nitrocefin, absorbance 480 nm, 0.01% Triton. Potency, µM (highest dose often 114 µM), for the others: top-dose activity change, negative = inhibition, usual class: inhibitors. 0.041% of 370,000 active. AID 485294;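 note: 0% = no-compound wells and -100% = no-enzyme wells; nearly all actives have a fitted effect of over 25% in size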
Target sequence (P00811 whole entry, looked up): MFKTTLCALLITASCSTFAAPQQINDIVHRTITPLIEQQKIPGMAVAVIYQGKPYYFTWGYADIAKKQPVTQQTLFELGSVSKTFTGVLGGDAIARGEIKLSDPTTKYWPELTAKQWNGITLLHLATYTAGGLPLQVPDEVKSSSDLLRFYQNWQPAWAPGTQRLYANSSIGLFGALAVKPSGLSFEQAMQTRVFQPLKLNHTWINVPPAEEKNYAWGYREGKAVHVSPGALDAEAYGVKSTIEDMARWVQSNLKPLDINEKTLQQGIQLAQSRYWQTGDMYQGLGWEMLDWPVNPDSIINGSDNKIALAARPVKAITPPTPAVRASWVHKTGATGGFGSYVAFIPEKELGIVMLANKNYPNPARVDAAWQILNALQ
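AmpC (5.3 nM in the dispensed reagent) in 20 mM phosphate pH 7.0 with 0.01% (detergent screen) or 0.0001% Triton X-100 was preincubated with compounds for 15 min at room temperature. Nitrocefin was then added from an 800 uM solution, and hydrolysis was followed at 480 nm.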
AmpC inh no detg: AmpC beta-lactamase inhibition without detergent | P00811 | AmpC nitrocefin hydrolysis, absorbance 480 nm, 0.0001% Triton | Potency, µM (titrated, usually from 57.1 µM), without a hit: at the highest dose activity change, negative = inhibition, usual class: inhibitors | 0.52% of 330,000 active | AID 485341;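 note: plate controls were no compound for no effect and no enzyme for full effect; nearly all actives have a fitted effect of over 20% in size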
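AmpC (5.3 nM in the dispensed reagent) in 20 mM phosphate pH 7.0 with 0.01% (detergent screen) or 0.0001% Triton X-100 was preincubated with compounds for 15 min at room temperature. Nitrocefin was then added from an 800 uM solution, and hydrolysis was followed at 480 nm.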
Lassa entry inh: inhibitors of Lassa virus binding or cell entry | Lassa virus pseudotype entry inhibition, cell reporter | Potency, µM (series often up to 37.9 µM), inactives show top-dose activity change, negative = inhibition, actives largely listed as inhibitors | 1.2% of 300,000 active | AID 540256; calls by dose curve; tested in HEK293 cells; note: nearly all actives have a fitted effect of over 50% in size
Marburg entry inh: blocks Marburg virus binding to or entry into cells. 1.8% of 300,000 active. Marburg virus pseudotyped entry inhibition, cell reporter. AID 540276. Potency, µM (titrated, usually from 37.8 µM), for inactives: at the highest dose activity change, negative = inhibition, usual class: inhibitors; calls by dose curve; tested in HEK293 cells
AMA1 RON2 block: inhibitors of Plasmodium falciparum AMA1-RON2 interaction; AlphaScreen AMA1-biotinylated RON2 peptide binding; Potency, µM (highest dose often 58.2 µM), for the others: at the top dose activity change, negative = inhibition, hits mostly inhibitors; 0.2% of 360,000 active; AID 720542;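 note: 0% = vehicle wells and -100% = peptide control; nearly all actives have a fitted effect of over 45% in size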
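AMA1 (3D7) with his tag at 25 nM final met compounds first, then biotinylated RON2 peptide at 25 nM; detection used donor plus acceptor beads, 10 µg/mL apiece, read by AlphaScreen after 30 min at room temperature.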
Numbers without * were called inactive; ? = inconclusive; nt = not tested or not shown; ! = not active in a repeat; [ ] = remark or other dose. Most compounds without a hit are left out; they make up all but 2.3% or so of the library. Unless noted, calls come from the whole dose curve; as a rule, active = well fitted curve in the direction sought with a large enough effect; inconclusive = small, poorly fitted or top-dose-only effect, or another doubt; inactive = no such curve, though single readings can be large; an effect the other way counts as inactive or inconclusive. Unless noted, % is set by controls: 0 for no effect and ±100 for the full control effect; potency is the fitted concentration of half-maximal effect.

SMILES	AmpC inh detg	AmpC inh no detg	Lassa entry inh	Marburg entry inh	AMA1 RON2 block
CC(/C=N/Nc1nc2ccccc2[nH]1)=C\c1ccccc1	-2%	-24%	?	7.3µM*	60%
COC(=O)C=C1CCC2C3CCC4=CC(=O)C(Br)CC4(C)C3C(=O)CC12C (configuration not stated)	nt	nt	?	11µM*	-8%
COc1ccccc1C1CCN(Cc2ccccc2)CC1	0%	-19%	3%[46.1 µM]	?	-8%
COc1cccc2c1C(=O)c1c(O)c3c(c(O)c1C2=O)C[C@@](O)(C(=O)CO)C[C@@H]3O[C@H]1C[C@H](N)[C@@H](O)[C@H](C)O1	nt	nt	nt	nt	3%
Cc1ncc(COC(=O)C(C)C)c2cc(C(=O)Nc3ccccc3C(F)(F)F)c(=O)oc12	4%	nt	28%[46.1 µM]	nt	nt
CCOC(=O)C1=C(CN2CCN(c3ccccc3F)CC2)NC(=O)NC1c1ccc(OC)cc1 (configuration not stated)	-4%	nt	?	nt	nt
CSc1nc(SCCO)c2sc3nc(-c4ccco4)c4c(c3c2n1)CC(C)(C)OC4	-13%	2%	0%	21%	2%
CCOC(=O)c1sc(NCc2ccco2)c(-c2nc3ccccc3s2)c1N	?	11µM*	-14%	1%	-11%
O=C(c1ccc(-c2ccccc2)cc1)C1CCCN(Cc2ccncc2)C1 (configuration not stated)	-7%	105%	?	?	-1%
Cc1ccccc1CN1C(=O)CS/C1=N/N=C/c1ccco1	7%	-22%	10µM*	11%[46.1 µM]	0%
COc1ccc(-c2nc(C#N)c(N3CCCCC3)o2)cc1	-8%	8%	-3%	17%	?
C[C@H]1COC2=C1C(=O)C(=O)c1c2ccc2c1CCCC2(C)C	1%	?	nt	nt	28µM*
Cc1ccc(NC(=O)CCN2CCN(C/C=C/c3ccccc3)CC2)cc1	0%	103%	-30%	8.9µM*	5%
CCOC(=O)C1(CC2CC2)CCN(Cc2cc(Cl)c(O)c(OC)c2)CC1	4%	14%	?	?	1%
COc1ccccc1NS(=O)(=O)c1cc(N2Cc3ccccc3C2=N)ccc1N1CCOCC1	?	89%	?	7.1µM*	-6%
CCOC(=O)Cn1c(=O)oc2cc(S(=O)(=O)NCCc3ccc(C)cc3)ccc21	?	10µM*	nt	-3%	5%
COc1cc(/C=N/N=C(N)N)ccc1OCc1ccccc1Cl	2%	-26%	nt	nt	-15%
CC1=NS(=O)(=O)c2cc(Cl)ccc2N1	?	-19%	?	13µM*!	3%
O=C(Nc1cccc(S(=O)(=O)C(F)F)c1)c1ccc(S(=O)(=O)N2CCCC2)cc1	?	-20%	5µM*	?	-12%
CCOC(=O)c1ccc(NC(=O)c2cn(-c3ccccc3)nc2-c2ccc(C)cc2)cc1	15%	nt	13%[46.1 µM]	nt	nt
O=C(CC(=O)c1ccccc1)Nc1cc(C(F)(F)F)ccc1Cl	-3%	25µM*	-15%	-22%	-16%
COC(=O)[C@H]1O[C@@H](c2c(OC)c(OC)c(C)c(OC)c2OC)[C@H](C)[C@@H](O)[C@@H]1C	nt	nt	nt	6%[14.2 µM]	nt
CC(C)CO/N=C1\C[C@@H](O)[C@@H](O)[C@@H]2[C@@H]3C(=O)N(C[C@@H]4CCCO4)C(=O)[C@@H]3CC[C@H]12	nt	nt	nt	10%[14.2 µM]	nt
N#CC1(NC(=O)COC(=O)c2nc(Cl)ccc2Cl)CCCCC1	-17%	-19%	-4%	9%	1%
c1ccc(CCc2cccnc2)cc1	nt	nt	-1%	9%	6%
SMILES	AmpC inh detg	AmpC inh no detg	Lassa entry inh	Marburg entry inh	AMA1 RON2 block
Cc1ccc(-c2cn3c(=O)cc(C)[nH]c3n2)cc1	-10%	-10%	15µM*	-10%	2%
O=C(O)CNC(=O)CC1S/C(=N/N=C2\CSC(=O)N2)NC1=O (configuration not stated)	4%	-18%	nt	nt	40µM*
C/C(=C\c1ccccc1F)C(=O)c1c(C)cc(C)[nH]c1=O	1%	-3%	0%	5%	-7%
CC1=C(C(=O)Nc2cccnc2)C(c2cccc(O)c2)n2nc(SCc3ccccc3)nc2N1 (configuration not stated)	5%	nt	-1%[46.1 µM]	nt	nt
CCOc1ccc(CN2C(=O)c3ccccc3Sc3ccc(C(=O)NCc4ccc(C)cc4)cc32)cc1	5%	nt	?	10µM*	nt
CCCCCCCCCCn1ccc(=N)cc1	-1%	29%	1.8µM*	?	10%
Cc1cc(=O)[nH]c(SCC(=O)Nc2ccc(C(=O)O)cc2)n1	-2%	-3%	15%	?	0%
CN(C)CCCN1C(=O)CSC1c1ccccc1 (configuration not stated)	?	1µM*	nt	nt	3%
O=C1Nc2ccc(I)cc2/C1=C/c1cc(Br)c(O)c(Br)c1	nt	nt	0%	?	nt
CCOc1ccc(NC(=O)CC2C(=O)N(c3ccc(Cl)cc3)C(=O)N2Cc2cccs2)cc1 (configuration not stated)	1%	nt	-8%[46.1 µM]	nt	nt
Cc1nc(Nc2nc3ccccc3o2)nc2c1CCC2	?	107%	?	7.3µM*	57%
CC1=CC(C)CC(C)OC(=O)CC(c2ccc(O)cc2)NC(=O)C(Cc2c(Br)[nH]c3ccccc23)N(C)C(=O)C(C)NC(=O)C(C)C1 (configuration not stated)	nt	nt	0.4µM*	0.32µM*	12%
CCOC(=O)CSC1=NC(=O)/C(=C/c2ccc(Br)cc2)S1	-1%	-34%	5%	8%[46.1 µM]	-6%
CC(=O)N1CCc2cc(NC(=O)c3ccc(C)cc3)ccc21	0%	-1%	16µM*	?	1%
O=C(CS(=O)(=O)c1c[nH]c2ccccc12)Nc1ccc(F)cc1	2%	-33%	15%	5%	-10%
CC(=O)N1CCN(c2nc(CC(C)C)c3c(c2C#N)CCC3)CC1	-7%	96%	?	-15%	11%
CCC(C(=O)Nc1cc(OC)ccc1OC)n1c(C)c2cnn(-c3ccccc3)c(=O)c2c1C (configuration not stated)	-6%	nt	22%[46.1 µM]	23%[46.1 µM]	nt
Clc1ccc(OCc2nc(-c3ccccn3)no2)c(Br)c1	?	-12%	9.2µM*	?	13%
COCc1c(C(=O)OCc2nc(N)nc(Nc3ccccc3C)n2)oc2ccccc12	?	0%	?	23µM*	-5%
O=C(Nc1nc2ccccc2[nH]1)c1ccc(Cl)cc1	?	-26%	2.5µM*	?	79%
CC(=O)c1ccc(NC(=O)CSc2ccsc2[N+](=O)[O-])cc1	-19%	4.5µM*	nt	nt	-11%
CCn1cc(C(=O)O)c(=O)c2c1CC(N1CCNCC1)=C(F)C2	nt	nt	nt	-7%	nt
O=C(CSc1nnc2c(n1)[nH]c1ccccc12)Nc1ccc(N2CCOCC2)cc1	-1%	38%	-17%	-23%	-9%
CCN(CC)c1ccc(NC(=O)COc2ccc(C#N)cc2)cc1S(=O)(=O)Nc1ccc(OC)cc1	-1%	5µM*	?	?	15%
Cc1ccc(C)c(Nc2cc(C(=O)NC3CCCCC3)c3ccccc3n2)c1	-1%	nt	-2%[46.1 µM]	-2%[46.1 µM]	nt
